Measured values published in PubChem BioAssay (Tox21).
“And” between values parts separate entries of the source, which are not always exact repeats. Equal values may be shown once. Inconclusive results are not listed. Entries that show only a call come without a potency. The source holds several records for some structures; these can differ, active in one and inactive in another. The source made the active and inactive calls. Unless noted, calls follow the shape of the dose curve; as a rule, active = well fitted curve in the direction sought with a large enough effect in the repeat runs; inconclusive = weak or mixed curves; inactive = no such curve, though single readings can be large; an effect the other way counts as inactive or inconclusive.

How the values were obtained:
[1] = qHTS assay to identify small molecule antagonists of the estrogen related receptor (ERR) signaling pathway from Tox21 library - cell viability counter screen (AID 1224834); also: nearly all actives have a fitted effect of over 30% in size; also: potency is read from the fitted curve at half-maximal effect
Method in brief: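 Counter screen run in ERR cells (2,000 cells/well): cells pre-incubated 6 h, then treated with compounds for 17.5 h at 37 C. Fluorescence was read 30 min after CellTiter-Fluor addition.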

[2] = target: Luciferin 4-monooxygenase (Photinus pyralis) (UniProt P08659); assay: qHTS assay to identify small molecule inhibitors of firefly luciferase (AID 1224835); also: nearly all actives have a fitted effect of over 25% in size; also: potency is read from the fitted curve at half-maximal effect
Chain of Luciferin 4-monooxygenase (Photinus pyralis) (P08659 whole entry, looked up): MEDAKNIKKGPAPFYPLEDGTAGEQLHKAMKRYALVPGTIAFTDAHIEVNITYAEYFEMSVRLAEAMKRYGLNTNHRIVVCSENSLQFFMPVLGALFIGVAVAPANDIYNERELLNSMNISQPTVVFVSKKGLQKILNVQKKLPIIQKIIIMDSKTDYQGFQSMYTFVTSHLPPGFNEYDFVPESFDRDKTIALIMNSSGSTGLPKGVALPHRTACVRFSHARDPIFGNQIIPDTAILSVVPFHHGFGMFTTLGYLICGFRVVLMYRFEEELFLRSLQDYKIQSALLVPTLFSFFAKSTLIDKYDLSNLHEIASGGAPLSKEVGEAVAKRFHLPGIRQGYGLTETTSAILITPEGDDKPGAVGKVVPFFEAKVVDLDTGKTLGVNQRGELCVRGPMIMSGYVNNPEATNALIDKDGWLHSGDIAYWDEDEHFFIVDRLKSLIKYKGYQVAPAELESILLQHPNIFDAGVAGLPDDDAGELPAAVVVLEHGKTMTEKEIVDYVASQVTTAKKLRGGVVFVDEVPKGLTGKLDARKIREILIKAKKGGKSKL
Method in brief: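 Quantitative HTS format; KM concentrations of both substrates. Purified P. pyralis FLuc activity quantified from luminescence images.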

[3] = qHTS assay to identify small molecule agonists of the constitutive androstane receptor (CAR) signaling pathway - cell viability counter screen (AID 1224836); also: nearly all actives have a fitted effect of over 45% in size; also: potency is read from the fitted curve at half-maximal effect
Method in brief: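 Double-stable HepG2 hepatoma cells (hCAR plus CYP2B6-2.2kb) are treated for 23 h at 37 C with test compounds in 15-point concentration series. PK11195 at 0.75 uM final is co-added. Cell viability is quantified by CellTiter-Fluor.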

[4] = qHTS assay to identify small molecule antagonists of the constitutive androstane receptor (CAR) signaling pathway - cell viability counter screen (AID 1224837); also: nearly all actives have a fitted effect of over 45% in size; also: potency is read from the fitted curve at half-maximal effect
Method in brief: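 CITCO at 50 nM final was added alongside compounds (15 concentrations) to double-stable hCAR/CYP2B6-2.2kb HepG2 cells. Following 23 hr at 37 C, cell viability was quantified by CellTiter-Fluor fluorescence intensity.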

[5] = qHTS assay to identify small molecule agonists of the estrogen related receptor signaling pathway with the pleiotropic PPARgamma coactivator (PGC) from Tox21 10K library (AID 1224842); also: nearly all actives have a fitted effect of over 15% in size; also: potency is read from the fitted curve at half-maximal effect
Method in brief: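 PGC/ERR reporter cells (NTP line) were seeded 2,000 per well, rested 6 h at 37 C/5% CO2, then pin-dosed with compounds in DMSO for 18 h at 37 C; luciferase read by One-Glo luminescence after 30 min at room temperature.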

[6] = qHTS assay to identify small molecule agonists of the hypoxia (HIF-1) signaling pathway - cell viability counter screen (AID 1224844; calls by dose curve; also: nearly all actives have a fitted effect of over 50% in size; also: potency is read from the fitted curve at half-maximal effect)
Method in brief: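 In this counter screen, HRE-bla ME-180 cell viability after 17 hrs of compound exposure at 37C was read by CellTiter-Glo luminescence, multiplexed with the beta-lactamase reporter measurement.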

[7] = qHTS assay to identify small molecule agonists of H2AX (AID 1224845; active = well fitted activation curve with a large enough effect in the signal ratio in the repeat runs, not every such curve was filed as active; the % refers to the signal ratio)
Method in brief: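 Wild-type CHO-K1 cells plated overnight, then exposed 3 hr at 37C to compounds at 15 concentrations (0.76% DMSO). Lysed, then HTRF anti-pH2AX(S139)-cryptate/anti-H2AX-d2 detection after 24 hr at room temperature; emissions 665 and 620 nm.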

[8] = qHTS assay to identify small molecule agonists of H2AX - cell viability counter screen (AID 1224847; calls by dose curve; also: nearly all actives have a fitted effect of over 30% in size; also: potency is read from the fitted curve at half-maximal effect)
Method in brief: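 For this counter screen, overnight-attached CHO-K1 cells received test compounds (15 concentrations, 0.76% DMSO final); 3 hr later at 37C, CellTiter-Glo reagent was added and luminescence recorded after 30 min at room temperature.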

[9] = qHTS assay to identify small molecule agonists of the estrogen related receptor (ERR) signaling pathway from Tox21 library (AID 1224849; calls by dose curve; also: nearly all actives have a fitted effect of over 15% in size); settings: ERR reporter cell line, ONE-Glo luciferase, 18 h
Method in brief: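 Luciferase activity in ERR pathway reporter cells served as the agonist readout; exposure lasted 18 h at 37 C, with ONE-Glo detection after 30 min at room temperature.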

[10] = qHTS RealTime-Glo MT Cell Viability Assay in HepG2 cells - 24 hour (AID 1224867); also: nearly all actives have a fitted effect of over 50% in size; also: potency is read from the fitted curve at half-maximal effect
Method in brief: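 Compound treatment began 5 h after plating HepG2 cells (600/well) with NanoLuc luciferase and prosubstrate. Plates stayed at 37 C for 40 h; luminescence was captured at six time points, 0 h through 40 h.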

[11] = qHTS RealTime-Glo MT Cell Viability Assay in HEK293 cells - 32 hour (AID 1224868); also: nearly all actives have a fitted effect of over 50% in size; also: potency is read from the fitted curve at half-maximal effect
Method in brief: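 Quantitative high-throughput screen of the Tox21 10K library in HEK293: cells and RealTime-Glo reagents plated together, compound added at 5 h, luminescence monitored through 40 h at 37 C.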

[12] = A CellTox Green Cytotoxicity Assay to monitor cytotoxicity in HEK293 cells - 0 hour (AID 1224869); also: nearly all actives have a fitted effect of over 50% in size; also: potency is read from the fitted curve at half-maximal effect
Method in brief: (§1)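 Real-time, in one plate: 600 HEK293 cells/well with dead-cell DNA dye, pinned compound after 5 h, 37 C incubation over 40 h; viable cells give no appreciable fluorescence.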

[13] = qHTS RealTime-Glo MT Cell Viability Assay in HepG2 cells - 40 hour (AID 1224870); also: nearly all actives have a fitted effect of over 50% in size; also: potency is read from the fitted curve at half-maximal effect
Method in brief: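 HepG2 cells mixed with RealTime-Glo MT reagents (NanoLuc plus cell-permeant prosubstrate) were seeded at 600 cells/well, incubated 5 h at 37 C/5% CO2, then pinned with compounds in DMSO; nonlytic luminescence tracked viability during 40 h treatment.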

[14] = A CellTox Green Cytotoxicity Assay to monitor cytotoxicity in HEK293 cells - 40 hour (AID 1224871); also: nearly all actives have a fitted effect of over 45% in size; also: potency is read from the fitted curve at half-maximal effect
Method in brief: as §1

[15] = target: Nuclear receptor subfamily 1 group I member 3 (Homo sapiens) (UniProt Q14994); assay: qHTS assay to identify small molecule antagonists of the constitutive androstane receptor (CAR) signaling pathway (AID 1224838); also: nearly all actives have a fitted effect of over 40% in size; also: potency is read from the fitted curve at half-maximal effect
Chain of Nuclear receptor subfamily 1 group I member 3 (Homo sapiens) (Q14994 whole entry, looked up): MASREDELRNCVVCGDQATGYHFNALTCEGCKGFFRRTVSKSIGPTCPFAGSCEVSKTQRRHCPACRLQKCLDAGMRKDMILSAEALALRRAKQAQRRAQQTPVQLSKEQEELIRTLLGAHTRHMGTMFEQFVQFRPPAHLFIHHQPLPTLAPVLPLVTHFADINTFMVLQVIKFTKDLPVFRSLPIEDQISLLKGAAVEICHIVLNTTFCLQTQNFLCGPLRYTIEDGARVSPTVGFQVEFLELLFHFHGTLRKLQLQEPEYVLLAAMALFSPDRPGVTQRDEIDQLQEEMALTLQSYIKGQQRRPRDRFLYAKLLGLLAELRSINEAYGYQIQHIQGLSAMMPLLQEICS
Method in brief: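 Inhibition of CITCO-driven (50 nM final) CYP2B6 reporter expression is measured in HepG2 cells stably carrying hCAR. Fifteen compound concentrations are applied for 24 h at 37 C, followed by luciferase luminescence.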

[16] = target: Nuclear receptor subfamily 1 group I member 3 (Homo sapiens) (UniProt Q14994); assay: qHTS assay to identify small molecule agonists of the constitutive androstane receptor (CAR) signaling pathway (AID 1224839); also: nearly all actives have a fitted effect of over 15% in size; also: potency is read from the fitted curve at half-maximal effect
Method in brief: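 Readout: firefly luciferase luminescence via ONE-Glo. System: HepG2 double-stable for hCAR and CYP2B6-2.2kb. Conditions: 15-point compound titration, PK11195 at 0.75 uM final, 24 h incubation.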

[17] = qHTS assay to identify small molecule antagonists of the estrogen related receptor signaling pathway with the pleiotropic PPARgamma coactivator (PGC) from Tox21 10K library - cell viability counter screen (AID 1224840; active = well fitted cell-killing curve with a large enough effect in the repeat runs, not every such curve was filed as active; also: nearly all actives have a fitted effect of over 40% in size; also: potency is read from the fitted curve at half-maximal effect)
Method in brief: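 Readout: fluorescence intensity from CellTiter-Fluor after 30 min at 37 C/5% CO2. Preceded by 17.5 h treatment of PGC/ERR cells with DMSO-dissolved compounds, added 6 h post-seeding.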

[18] = target: Thyrotropin receptor (Homo sapiens) (UniProt P16473); assay: qHTS assay to identify small molecule agonists of the thyroid stimulating hormone receptor (TSHR) signaling pathway (AID 1224843; calls by dose curve; also: nearly all actives have a fitted effect of over 45% in size; also: potency is read from the fitted curve at half-maximal effect)
Chain of Thyrotropin receptor (Homo sapiens) (P16473 whole entry, looked up): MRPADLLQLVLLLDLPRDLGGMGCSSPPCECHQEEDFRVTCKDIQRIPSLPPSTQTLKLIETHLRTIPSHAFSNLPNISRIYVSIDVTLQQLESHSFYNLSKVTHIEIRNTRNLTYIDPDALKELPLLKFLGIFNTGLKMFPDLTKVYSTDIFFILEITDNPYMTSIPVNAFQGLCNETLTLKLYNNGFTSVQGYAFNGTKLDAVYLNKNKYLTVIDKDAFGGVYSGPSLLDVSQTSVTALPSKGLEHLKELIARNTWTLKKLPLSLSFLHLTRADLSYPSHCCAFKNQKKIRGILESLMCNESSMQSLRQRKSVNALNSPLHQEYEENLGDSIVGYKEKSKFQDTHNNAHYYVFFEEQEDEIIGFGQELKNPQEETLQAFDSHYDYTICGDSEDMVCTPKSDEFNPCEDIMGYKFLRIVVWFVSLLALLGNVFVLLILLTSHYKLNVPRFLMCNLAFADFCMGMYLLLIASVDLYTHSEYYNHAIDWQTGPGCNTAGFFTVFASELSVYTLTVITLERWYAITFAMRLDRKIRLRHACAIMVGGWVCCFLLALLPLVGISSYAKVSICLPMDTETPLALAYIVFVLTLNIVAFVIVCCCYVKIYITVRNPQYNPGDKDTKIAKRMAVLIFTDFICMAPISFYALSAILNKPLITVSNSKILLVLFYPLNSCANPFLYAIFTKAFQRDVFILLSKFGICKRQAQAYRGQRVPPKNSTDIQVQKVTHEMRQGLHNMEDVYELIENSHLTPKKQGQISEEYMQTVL
Method in brief: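 Using 15 concentrations per compound in triplicate, cAMP production was monitored in TSHR-HEK293 cells after 30 min compound incubation at RT; HTRF reagents followed, with fluorescence intensity recorded after 1 h.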

[19] = qHTS assay to identify small molecule agonists of the hypoxia (HIF-1) signaling pathway (AID 1224846; active = well fitted activation curve with a large enough effect in the signal ratio in the repeat runs, not every such curve was filed as active; the % refers to the signal ratio)
Method in brief: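 ME-180 HRE-bla reporter cells; compounds in DMSO, 17 h at 37C; read-out beta-lactamase via CCF4-AM FRET.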

Row | Compound | Potency [1] | Potency [2] | Potency [3] | Potency [4] | Potency [5] | Potency [6] | Potency [7] | Potency [8] | activity change, positive = activation ([9]; at 42.5 µM (top of the series)) | activity change, positive = activation ([9]; at 92.4 µM (top of the series)) | Potency [10] | Potency [11] | Potency [12] | Potency [13] | Potency [14] | Potency [15] | Potency [16] | Potency [17] | Potency [18] | outcome [19]
1 | CC1(C)O[C@@H]2C[C@H]3[C@@H]4CCC5=CC(=O)C=C[C@]5(C)[C@@]4(F)[C@@H](O)C[C@]3(C)[C@]2(C(=O)CO)O1 | inactive | inactive | inactive | inactive | inactive | inactive | inactive | inactive | -6.5% (inactive) | -23.9% (inactive) and -13.8% (inactive) | inactive | inactive | inactive | inactive | inactive and 9.52 µM (active) | – | – | – | – | –
2 | Cc1cc(C)nc(NS(=O)(=O)c2ccc(N)cc2)n1 | – | inactive | inactive | inactive | – | inactive | inactive | inactive | – | – | – | inactive | inactive | inactive | inactive | inactive | inactive | inactive | inactive | –
3 | O=C(Nc1ncc([N+](=O)[O-])s1)c1cccs1 | 13.3 µM (active) | 3.09 µM (active) | – | – | 0.841 µM (active) | inactive | inactive | 24.7 µM (active) | 14.6% (active) | – | – | inactive | inactive | inactive | inactive | inactive | 1.33 µM (active) | inactive | inactive | –
4 | Cc1cc(=O)oc2cc(O)ccc12 | – | inactive | inactive | inactive | – | inactive | – | inactive | – | – | inactive | inactive | inactive | inactive | inactive | inactive | inactive | inactive | inactive | –
5 | NC1CCCCC1 | – | inactive | inactive | inactive | – | inactive | inactive | inactive | – | – | inactive | inactive | inactive | inactive | inactive | inactive | inactive | inactive | 194 nM (active) and inactive | inactive
6 | Cc1ccc(S(=O)(=O)O)cc1 | inactive | – | inactive | inactive | – | inactive | inactive | inactive | – | – | inactive | inactive | inactive | inactive | inactive | – | – | – | – | inactive
7 | O=CC(=O)c1ccccc1 | – | inactive | inactive | inactive | – | inactive | – | – | – | -0.129% (inactive) | inactive | inactive | inactive | inactive | – | 68.7 µM (active) | inactive | inactive | 27.3 µM (active) | –
8 | CN1CCc2cccc3c2[C@H]1Cc1ccc(O)c(O)c1-3 | – | inactive | 49.1 µM (active) and 22.8 µM (active) | 49.1 µM (active) and 22.8 µM (active) | inactive | 39.3 µM (active) and 16.3 µM (active) | – | inactive | -69.6% (inactive) and -53% (inactive) | -66.3% (inactive) | 44.1 µM (active) and 16.3 µM (active) and 23.9 µM (active) | 15.7 µM (active) and 8.17 µM (active) and 23.9 µM (active) | inactive | 18.3 µM (active) | 55.5 µM (active) and inactive | inactive | 15.5 µM (active) and 9.09 µM (active) and 15 µM (active) | 30.9 µM (active) and 22.8 µM (active) | – | –
9 | CCOC(N)=O | inactive | inactive | inactive | inactive | – | inactive | inactive | inactive | – | – | – | inactive | inactive | inactive | inactive | – | – | – | inactive | –
10 | NC(CO)(CO)CO | – | inactive | inactive | inactive | – | inactive | inactive | inactive | – | – | inactive | inactive | inactive | inactive | inactive | inactive | inactive | inactive | inactive | –
11 | CN(C)C(=S)SC(=S)N(C)C | – | 25.8 µM (active) and 11.2 µM (active) and 12.3 µM (active) | 2.22 µM (active) and 1.72 µM (active) and 3.76 µM (active) | 1.57 µM (active) and 1.72 µM (active) and 2.37 µM (active) | inactive | 2 µM (active) and 1.23 µM (active) | – | 92.1 µM (active) and 31.8 µM (active) | -68.6% (inactive) | -79.6% (inactive) and -76.2% (inactive) | 1.74 µM (active) and 2.68 µM (active) | 1.78 µM (active) and 1.55 µM (active) and 6.74 µM (active) | inactive | 1.38 µM (active) and 3.01 µM (active) | 1.59 µM (active) and 3.09 µM (active) and 3.79 µM (active) | 1.25 µM (active) and 1.54 µM (active) and 2.37 µM (active) | inactive | 1.25 µM (active) and 1.37 µM (active) and 1.68 µM (active) | inactive | –
12 | O=C1OC2(c3ccccc31)c1cc(Br)c(O)c(Br)c1Oc1c2cc(Br)c(O)c1Br | 11 µM (active) and 25 µM (active) and 26.6 µM (active) | 28.7 µM (active) and 36.6 µM (active) | – | 7.81 µM (active) and 25 µM (active) | – | inactive | – | inactive | – | – | inactive | inactive | 11.1 µM (active) and 17.9 µM (active) and 23.9 µM (active) | inactive | 3.95 µM (active) and 11.3 µM (active) and 7.56 µM (active) | inactive | inactive | – | – | –
13 | CCN(Cc1c(F)cccc1Cl)c1c([N+](=O)[O-])cc(C(F)(F)F)cc1[N+](=O)[O-] | – | inactive | inactive | inactive | inactive | 21.9 µM (active) | inactive | – | – | -20.2% (inactive) | – | 49 µM (active) | inactive | inactive | inactive | inactive | 7.7 µM (active) | inactive | – | –
